Results filed as inconclusive are left out. Where a call stands in place of a potency, no number is given. Values without a mark were called inactive. Calls of active or inactive are those of the source. Calls follow the shape of the dose curve; as a rule, active = well fitted inhibition curve with a large enough effect in the signal ratio in the repeat runs, with a control signal flat; inconclusive = weak or mixed curves, or effect the other way; inactive = flat fitted curve, though single readings scatter; the % refers to the signal ratio.
The molecules below were run against D(2) dopamine receptor (Homo sapiens) (UniProt P14416) (assay: Dopamine D2 receptor (DRD2) small molecule antagonists, cell-based qHTS assay (AID 1963595)). Settings: HEK293-DRD2 cAMP HTRF antagonist mode; series mostly up to 92.4 µM.
D(2) dopamine receptor (Homo sapiens), sequence (P14416 whole entry, looked up): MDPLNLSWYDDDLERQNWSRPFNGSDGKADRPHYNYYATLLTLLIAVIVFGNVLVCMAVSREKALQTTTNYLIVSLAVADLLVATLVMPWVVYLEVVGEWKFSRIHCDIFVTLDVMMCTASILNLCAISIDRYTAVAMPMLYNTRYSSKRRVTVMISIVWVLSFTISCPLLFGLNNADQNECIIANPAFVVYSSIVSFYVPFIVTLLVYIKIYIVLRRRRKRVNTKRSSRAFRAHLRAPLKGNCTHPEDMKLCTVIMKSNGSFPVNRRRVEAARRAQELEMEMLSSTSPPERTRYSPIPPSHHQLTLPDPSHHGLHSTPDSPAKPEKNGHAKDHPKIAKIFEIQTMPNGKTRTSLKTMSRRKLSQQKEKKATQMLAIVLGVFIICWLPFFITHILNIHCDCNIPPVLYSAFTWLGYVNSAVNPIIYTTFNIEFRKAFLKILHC
Excerpt: National Center for Advancing Translational Sciences [NCATS]
Division of Preclinical Innovation [DPI]
U.S. Environmental Protection Agency [EPA]
National Institutes of Environmental Health Sciences [NIEHS]
National Toxicology Program [NTP]
U.S. Food and Drug Administration [FDA]
DRD2 is the D2 subtype of the dopamine receptor, which is coupled to Gi subtype of G protein-coupled receptor. This G protein-coupled receptor inhibits adenylyl cyclase activity. The DRD2-HEK293 cell line stably expressing D2 dopamine receptor can be used for screening agonists and antagonists of interactions between D2 and its ligands. The Hek293-DRD2 cAMP assay is based on HTRF technology. It measures changes of cAMP accumulation in response to Gi coupled GPCR activation or inhibition.
Tox21 Assay Protocol Summary:
DRD2-Hek293 cells were dispensed at 600 cells/3uL/well in 1536-well white plates using a Multidrop Dispenser. After the assay plates were incubated at a 37 C/5% CO2 incubator for 24 h, 1 uL of Ro20-1724 at final concentration of 0.1 mM was transferred to the assay plate by a Flying Reagent Dispenser. Following Ro20-1724 addition, 23 nL of compound dissolved in DMSO, positive controls or DMSO only was added to the assay plates via Wako pintool station. The assay plates were incubated at room temperature for 10 min. Next, 1 uL of mixture of NKH477 (final concentration at 200 nM) and quinpirole (final concentration at 12 nM) was added into the plates. After the assay plates were incubated at room temperature for an additional 30 min, 2.5 ul/well of cAMP-d2 and 2.5 ul/well of anti-cAMP-cryptate were added respectively into the assay plates using a Flying Reagent Dispenser. The plates were incubated at room temperature for 1 h. The fluorescence intensity in the plates was measured at 340 nm excitation and 665 & 620 nm emission by an Envision plate reader.

Q: Which Potency does the source give for C[C@@H]1CCN(C(=O)[C@H](CCCN=C(N)N)NS(=O)(=O)c2cccc3c2NC[C@H](C)C3)[C@@H](C(=O)O)C1 here?
A: inactive

Q: Cc1ccc(C=O)cc1 was tested. Which Potency did it give?
A: inactive

Q: Which Potency does the source give for Clc1ccc2c(c1)Nc1ccccc1S2 here?
A: inactive

Q: For CC(=O)OC/C=C(\C)CC/C=C(\C)CCC=C(C)C, which Potency is on record?
A: inactive

Q: CCc1cnc(C(=O)O)c(C(=O)O)c1 was tested. Which Potency did it give?
A: inactive

Q: How did the Potency turn out when O=C(NCN1CCOCC1)c1cnccn1 was run?
A: inactive

Q: CCc1c(Br)c(Br)c(Br)c(Br)c1Br was tested. Which Potency did it give?
A: inactive

Q: For C=CCCCCCCCCCCCCCCCC, which activity change, negative = inhibition is on record?
A: -1.92% [at 8.38 µM]

Q: How did the Potency turn out when C=C(C)[C@H]1CC=C(C)CC1 was run?
A: inactive

Q: NC(=O)c1ccc(N)cc1 was tested. Which Potency did it give?
A: inactive

Q: Which Potency does the source give for CCC(CO)(CO)CO here?
A: inactive

Q: With O=S(=O)(O)CCS as the molecule, how does the Potency read?
A: inactive

Q: Which Potency does the source give for F[Si-2](F)(F)(F)(F)F here?
A: inactive

Q: How did the Potency turn out when C=CC(=O)OCCCCCCCC was run?
A: inactive

Q: O=C(NCC1CCCCN1)c1cc(OCC(F)(F)F)ccc1OCC(F)(F)F (stereo not given) was tested. Which Potency did it give?
A: inactive

Q: CCN(CC)c1ccc2c(C)cc(=O)oc2c1 was tested. Which Potency did it give?
A: inactive

Q: How did the Potency turn out when CCN(CC)C(=O)C1CN2CCc3cc(OC)c(OC)cc3C2CC1OC(C)=O (stereo not given) was run?
A: inactive

Q: How did the Potency turn out when OC1(c2ccc(Cl)cc2)CCNCC1 was run?
A: inactive

Q: How did the Potency turn out when CC(C)Nc1ccccc1 was run?
A: inactive

Q: With Nc1cccc2c1CN(C1CCC(=O)NC1=O)C2=O (stereo not given) as the molecule, how does the Potency read?
A: inactive

Q: With Cc1occc1S as the molecule, how does the Potency read?
A: inactive

Q: Which Potency does the source give for CCCCOCCOCCOCCCC here?
A: inactive

Q: How did the Potency turn out when CC(C)COC(=O)c1ccccc1O was run?
A: inactive

Q: CC(C)N=C(N)/N=C(\N)Nc1ccc(Cl)cc1 was tested. Which Potency did it give?
A: inactive

Q: For CC[C@]1(O)C[C@@H]2CN(CCc3c([nH]c4ccccc34)[C@@](C(=O)OC)(c3cc4c(cc3OC)N(C)[C@H]3[C@@](O)(C(=O)OC)[C@H](OC(C)=O)[C@]5(CC)C=CCN6CC[C@]43[C@@H]65)C2)C1, which Potency is on record?
A: inactive

Q: With CCC(C)SSC(C)CC (stereo not given) as the molecule, how does the Potency read?
A: inactive

Q: With O=c1[nH]cnc2[nH]ncc12 as the molecule, how does the Potency read?
A: inactive

Q: How did the Potency turn out when COc1ccc(C)cc1 was run?
A: inactive

Q: Which Potency does the source give for NC(=O)c1ccccc1N here?
A: inactive

Q: For C=CC(=O)NC(C)C, which Potency is on record?
A: inactive

Q: CC(O)Cn1cnc2c1c(=O)n(C)c(=O)n2C (stereo not given) was tested. Which Potency did it give?
A: inactive

Q: Which Potency does the source give for CCNc1nc(N)nc(Cl)n1 here?
A: inactive

Q: COc1cc(CCC(C)=O)ccc1O was tested. Which Potency did it give?
A: inactive

Q: For CN(C)CCCNCCC#N, which Potency is on record?
A: inactive

Q: How did the Potency turn out when OCCOCCOCCOCCOCCO was run?
A: inactive

Q: CCCCCCCCCCCC(=O)OCC(C)OC(=O)CCCCC(=O)O (stereo not given) was tested. Which Potency did it give?
A: inactive

Q: For C=C[Si](OC(=C)C)(OC(=C)C)OC(=C)C, which Potency is on record?
A: inactive

Q: Cc1ccc(C(C)C)cc1O was tested. Which Potency did it give?
A: inactive

Q: CNC1(C)C2CCC(C2)C1(C)C (stereo not given) was tested. Which Potency did it give?
A: inactive

Q: For COc1ccc(Cl)cc1C, which Potency is on record?
A: inactive
